Myeloid diff 2 – induction of myeloid progenitor differentiation, primary screen, cell-based, flow cytometry, MLPCN library; ER-HoxA9 myeloid progenitors, lysozyme-GFP differentiation; calls only at 10 µM; 360,000 compounds, 1% hits; AID 624256, 2012;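 active means normalized GFP-positive differentiation at or above the plate's own cutoff, the solvent-only control mean plus 3 SD; inconclusive means no clear call, values can overlap the other calls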;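 further: cells exposed to compound for four days before flow analysis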
CendR NRP1 mod – modulators of CendR peptide binding to NRP-1, primary screen, biochemical, fluorescence polarization, uHTS; inhibition, % at 25 µM; 360,000 compounds, 0.85% hits; FAM-RPARPAR peptide binding to NRP-1; Neuropilin-1 (Homo sapiens), O14786;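 active means inhibition or corrected inhibition above about 18%, plus a signal ratio from 0.5 to 1.5, limit read from the data, passing the limit was not always enough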
NadD block – inhibitors of S. aureus NadD, primary screen, biochemical, colorimetric, uHTS; Nicotinate-nucleotide adenylyltransferase NadD (Staphylococcus aureus N315); purified NadD enzyme, colorimetric absorbance read-out; inhibition, % at 20 µM; 360,000 compounds, 0.78% hits; AID 602399, 2012; in the data active means inhibition above about 26%
FAS-TE inh – FAS thioesterase domain inhibitors, primary screen, biochemical, fluorescence intensity, uHTS; recombinant FAS-TE, OMFH fluorogenic substrate, fluorescence endpoint; Fatty acid synthase (Homo sapiens), P49327; inhibition, % at 15 µM; 360,000 compounds, 0.67% hits;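 active means compounds whose normalised, plate-corrected inhibition of enzyme fluorescence in the single-dose primary screen is 50% or more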;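 further: 0% = DMSO with enzyme and 100% = substrate without enzyme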
CRFBP-R2 block – antagonists of CRF-BP/CRF-R2 complex, primary screen, cell-based, HEK293, calcium dye fluorescence, uHTS. CRF-induced calcium fluorescence. inhibition, % at 11.8 µM. 350,000 compounds, 0.59% hits. AID 588475, 2011;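 active means inhibition of the ligand-induced calcium signal above about 50% at the single tested concentration, limit read from the data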
The depositor's hits bear a star; i = inactive; ? = inconclusive; nt = no result given; + = active, no number. An excerpt weighted towards active compounds, which were near 3.6% of everything screened.

SMILES | Myeloid diff 2 | CendR NRP1 mod | NadD block | FAS-TE inh | CRFBP-R2 block
O=C(Nc1ccc2c(c1)OCO2)c1c[nH]c(=O)n(-c2ccc(F)cc2)c1=O | i | 20* | 12 | -4 | 16
Cc1cccc(NC(=S)N/N=C/c2ccc(Cl)c([N+](=O)[O-])c2)c1 | i | 27* | 1 | -4 | 2
CCC1CCCCN1C(=S)Nc1ccc(OC(F)F)cc1 (stereo not drawn) | i | 27* | 0 | -4 | -1
CN1CCN(CCCNC(=O)c2ccc(/C=C3/Sc4ccccc4N(Cc4cccc(Cl)c4)C3=O)cc2)CC1 | + | 1 | -6 | 11 | -9
O=c1c[n+]([O-])c2ccccc2n1OCc1c(F)cccc1F | + | -9 | 0 | -6 | -5
COc1cc(C#N)ccc1OC(=O)Cc1cc(OC)c(OC)c(OC)c1 | i | 25* | 2 | -7 | 5
CCCS(=O)(=O)NC(=O)C1(C)CCCN(C(=O)c2cccc(C)c2C)C1 (stereo not drawn) | i | -9 | -5 | -9 | nt
CC(C)N1CCN(S(=O)(=O)c2ccccc2)c2ccccc21 | i | -26 | 3 | 32 | -3
Cc1ccc(S(=O)(=O)N/N=C/c2ccccc2O)cc1 | i | 4 | -5 | -2 | 4
Cc1ccc(NS(=O)(=O)c2ccc(C(=O)Nc3nncs3)cc2)cc1 | i | -2 | -2 | -1 | 110*
Cc1cc(=S)cc(C)n1CCCO | i | 32* | 0 | -6 | 21
O=C(COC(=O)c1cccc2ccccc12)Nc1ncc(C(F)(F)F)cc1Cl | + | 4 | 0 | 15 | 6
CCOC(=O)C1CCCN(C(=O)c2ccc(Cl)c(S(=O)(=O)N3CCCCC3)c2)C1 (stereo not drawn) | i | 1 | -8 | -1 | 53*
CN(C)S(=O)(=O)c1cccc(-c2nn(-c3ccccc3)cc2/C=C2\SC(=S)NC2=O)c1 | i | -140 | 27 | 40 | 17
CCCc1nc2ccccc2n1C(C(=O)NC(C)(C)C)C1CC1 (stereo not drawn) | i | 4 | nt | nt | nt
C[C@H]1CN(CCc2ccccc2)C(=O)[C@@H]1CC(=O)Nc1ccccc1 | i | -7 | 0 | -5 | -23
COc1ccc(Nc2nc(-c3ccc(OC)cc3)cs2)cc1 | i | -9 | 3 | 1 | 15
CCOC(=O)C1CCN(c2ccc([N+](=O)[O-])cc2)CC1 | i | -5 | 2 | 3 | 37
CCN1CCN(C(=S)NC(=O)c2cccc(Br)c2)CC1 | i | 43* | -5 | -5 | 13
COc1cc(CNc2ccc3[nH]c(=O)[nH]c3c2)cc(Br)c1OCc1ccc(F)cc1 | + | -1 | -4 | -4 | -4
CN(Cc1nc2ccccc2c(=O)[nH]1)C(=O)COc1ccccc1Cc1ccccc1 | i | 31* | -1 | 7 | -23
COc1cccc(/C=N/NC(=O)c2nc(-c3ccccc3)cc(-c3ccccc3)n2)c1O | i | -6 | 29* | 18 | -7
O=C(COC(=O)c1ccc(NS(=O)(=O)c2cccs2)cc1O)Nc1nc2ccccc2s1 | i | -17 | 15 | 0 | -10
Cc1c(-c2ccc(Cl)cc2)[n+](=O)c(-c2ccccc2)cn1[O-] | i | 10 | 0 | -9 | 111*
CCCCOc1ccc(C(=O)N/C(=C/C=C/c2ccccc2)C(=O)O)cc1 | i | 21* | 7 | 16 | -6
SMILES | Myeloid diff 2 | CendR NRP1 mod | NadD block | FAS-TE inh | CRFBP-R2 block
O=C(O)c1cccc(CSc2n[nH]c(-c3ccc(Cl)cc3Cl)n2)c1 | i | 3 | -1 | -6 | 3
CCCn1c(C(CO)Nc2nc(-c3cccc(Br)c3)cs2)nc2ccccc21 (stereo not drawn) | i | -1 | -2 | 11 | -8
CCCCn1c(N)c(N(CC(C)C)C(=O)c2cc(C)oc2C)c(=O)[nH]c1=O | i | 6 | 4 | -4 | 0
O=C1C=C(c2ccccc2C(F)(F)F)C[C@@H](c2ccc3c(c2)OCO3)C1 | i | 6 | -11 | 32 | -3
O=c1c2ccccc2nc2n1C(CBr)CS2 (stereo not drawn) | i | -1 | -2 | -5 | 4
O=C(COC(=O)Cc1cccs1)NCc1ccc(F)cc1 | i | 25* | 1 | -6 | -7
CCOc1ccccc1-n1c(SCC(N)=O)nnc1-c1ccc(O)cc1 | i | -5 | -5 | -7 | 6
O=C(c1ccccc1)n1ccc(-c2cnc(-c3ccccc3)s2)n1 | i | 5 | -9 | 36 | -23
Cc1nc(CSc2ccc(Br)cc2)cs1 | i | 20* | -5 | 3 | 12
CN(Cc1ccccc1)C(=O)c1cccc(NC(=O)Cc2cccc(NC(=O)C3CCN(C(=O)C4CC4)CC3)c2)c1 | + | -8 | 4 | 1 | -16
N=C1/C(=C/c2ccc(OCc3ccccc3)cc2)C(=O)N=C2SC(CC(=O)N3CCOCC3)=NN12 | i | -69 | 25 | 7 | 9
CC(=O)Oc1ccc(C(=O)Nc2cccc(-c3nnc(-c4ccco4)o3)c2)cc1 | + | 0 | -5 | 1 | -8
Cc1nn(-c2ccc(C(=O)O)cc2)c2c1C(=O)CC(C)(C)C2 | i | -7 | -1 | -6 | 2
C#CCOCCOCCOCCNc1nc(N2CCN(C(=O)CCCCCCCCCCNC(=O)Cn3cc(C[C@@H](C)O)nn3)CC2)nc(N2CCN(C(=O)CCCCCCCCCCNC(=O)[C@@H](CCC(=O)O)n3cc(CCCCCN)nn3)CC2)n1 | i | -1 | 12 | -8 | -6
c1cc2c(cc1Nc1nc(-c3ccc4c(c3)OCO4)cs1)OCCO2 | i | -6 | 40* | 1 | -5
CC(C)Cn1c2nc3ccccc3nc2c2c(=O)n(CCN3CCOCC3)cnc21 | + | -5 | -3 | -4 | 7
Cc1nn(C)c(NC(=O)c2ccccc2Cl)c1Br | i | -3 | -4 | 0 | 7
CCN(CC)c1ccc(C(=O)NN)cc1 | + | -5 | 2 | -4 | -6
O=[N+]([O-])c1cccc(C=Nc2cc3c(cc2Br)OCCO3)c1 | i | 27* | 3 | 2 | -18
O=C(CSc1nnc2c(n1)[nH]c1ccc(F)cc12)Nc1ccccc1F | i | -1 | -3 | -2 | -1
COc1ccc(-c2c(C#Cc3ccsc3)c3cc(-c4ccc5[nH]ccc5c4)ccc3n2C)cc1 | + | -22 | 22 | 36 | 1
CSCCC(NC(=O)c1ccco1)C(=O)N1CCCC(C(F)(F)F)C1 (stereo not drawn) | i | -4 | 2 | -9 | -3
CC(=O)N1CCC(C(=O)N2CCN(S(=O)(=O)c3cccs3)CC2)CC1 | i | 37* | 1 | -6 | 4
CCCCn1nc2cc(C(=O)NCC34CC5CC(CC(C5)C3)C4)ccc2c1OCC | + | 14 | 1 | 11 | 15
COc1ccc(S(=O)(=O)NCc2ccccn2)cc1C | i | -15 | -8 | -5 | 4
O=C(Nc1ccnn1C1CCN(C2CCCC2)CC1)c1ccccc1 | i | 2 | 1 | -8 | 7

Bioassay records: PubChem BioAssay, several laboratories
